According to PubChem BioAssay AID1159580 (chemical genetic matrix, 2015):
Values joined by “and” are separate entries in the source; they are usually repeats but may differ in a detail not shown here. Equal entries are not always repeated. Hit rate of the full screen: of about 5,500 compounds, about 2,000 (36%) were called active. Inconclusive results (about 18%) are left out. No stated cut-off is given here; in the data, active means normalized growth mostly below about 0.91 (no sharp cut-off); inconclusive means no clear call, values can overlap the other calls; inactive means mostly above about 0.92. The list shows a part of the results.

Assay: chemical genetic growth profiling, strain panel (AID 1159580);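 further: tested at 20 µM; growth read once vehicle control cultures reached saturation at 30 °C; 1 = growth at the plate median or of vehicle wells; lower values mean less growth of the strain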
Conditions: S. cerevisiae deletion strains, growth OD

Measured: normalized growth

O=C1CC2OCC=C3CN4CC[C@]56c7ccccc7N1C5[C@H]2[C@H]3CC46 (some centres not stated)
inactive: locus YAL013W, strain DEP1, hits give low values 1 | locus YAL021C, strain ccr4, hits give low values 1.03 | locus YAL026C, strain drs2, hits give low values 1.03 | locus YAL030W, strain snc1, hits give low values 1.01 | locus YBL061C, strain skt5, hits give low values 1.01 | locus YBR009C, strain hhf1, hits give low values 1.02 | locus YBR021W, strain FUR4, hits give low values 1.01 | locus YBR023C, strain chs3, hits give low values 1.03 | locus YBR171W, strain sec66, hits give low values 1.03 | locus YBR229C, strain ROT2, hits give low values 1 | locus YBR231C, strain swc5, hits give low values 1.02 | locus YBR279W, strain paf1, hits give low values 1.03 | locus YCL011C, strain gbp2, hits give low values 1.03 | locus YCL016C, strain dcc1, hits give low values 1.03 | locus YCL029C, strain bik1, hits give low values 1 | locus YCL061C, strain MRC1, hits give low values 1.02 | locus YCL069W, strain vba3, hits give low values 1.02 | locus YCR088W, strain abp1, hits give low values 1.03 | locus YDL005C, strain med2, hits give low values 1.03 | locus YDL035C, strain GPR1, hits give low values 1.01 | locus YDL040C, strain nat1, hits give low values 1.03 | locus YDL074C, strain BRE1, hits give low values 1.02 | locus YDL101C, strain DUN1, hits give low values 1.01 | locus YDL134C, strain PPH21, hits give low values 1.01 | locus YDL185W, strain tfp1, hits give low values 0.983 | locus YDL192W, strain arf1, hits give low values 1 | locus YDR001C, strain nth1, hits give low values 1.03 | locus YDR069C, strain doa4, hits give low values 1.02 | locus YDR101C, strain arx1, hits give low values 0.992 | locus YDR137W, strain rgp1, hits give low values 1.05 | locus YDR150W, strain NUM1, hits give low values 1.01 | locus YDR159W, strain sac3, hits give low values 1.01 | locus YDR162C, strain NBP2, hits give low values 1.01 | locus YDR195W, strain ref2 1.1 | locus YDR297W, strain sur2, hits give low values 1.02 | locus YDR318W, strain mcm21, hits give low values 0.999 | locus YDR334W, strain swr1, hits give low values 1.01 | locus YDR335W, strain msn5, hits give low values 1.03 | locus YDR388W, hits give low values 1 | locus YDR392W, strain spt3, hits give low values 1.03 | locus YDR502C, strain sam2, hits give low values 1 | locus YEL003W, strain gim4, hits give low values 1.02 | locus YEL037C, strain rad23, hits give low values 1.03 | locus YEL061C, strain CIN8 (second series), hits give low values 1.02 | locus YEL061C, strain CIN8, hits give low values 1.01 | locus YER015W, strain faa2, hits give low values 1.03 | locus YER016W, strain bim1, hits give low values 1.02 | locus YER110C, hits give low values 0.996 | locus YER111C, strain swi4, hits give low values 1 | locus YER155C, strain BEM2 (second series), hits give low values 1.04 | locus YER155C, strain BEM2, hits give low values 1.02 | locus YER167W, strain BCK2, hits give low values 1.01 | locus YFR010W, strain ubp6, hits give low values 1.02 | locus YGL078C, strain dbp3, hits give low values 0.99 | locus YGL086W, strain mad1, hits give low values 0.998 | locus YGL167C, strain pmr1, hits give low values 1.02 | locus YGL173C, strain kem1, hits give low values 1.02 | locus YGL227W, strain vid30, hits give low values 1.03 | locus YGL240W, strain doc1, hits give low values 1.01 | locus YGL248W, strain PDE1, hits give low values 1.01 | locus YGL253W, strain hxk2, hits give low values 1.01 | locus YGR078C, strain PAC10, hits give low values 1.01 | locus YGR135W, strain pre9, hits give low values 0.982 | locus YGR229C, strain SMI1, hits give low values 1.03 | locus YGR252W, strain gcn5, hits give low values 0.914 | locus YHR013C, strain ard1, hits give low values 1.01 | locus YHR027C, strain rpn1, hits give low values 1.03 | locus YHR030C, strain SLT2, hits give low values 1 and 0.976 | locus YHR079C, strain IRE1 (second series), hits give low values 0.997 | locus YHR079C, strain IRE1, hits give low values 0.864 | locus YHR094C, strain hxt1, hits give low values 0.995 | locus YHR129C, strain ARP1, hits give low values 1.03 | locus YHR142W, strain chs7, hits give low values 1.03 | locus YHR200W, strain rpn10, hits give low values 1 | locus YIL066C, strain RNR3, hits give low values 1.01 | locus YIL073C, strain SPO22, hits give low values 1.02 | locus YIL125W, strain kgd1, hits give low values 1 | locus YIR030C, strain dcg1, hits give low values 1 | locus YJL092W, strain hpr5, hits give low values 1.02 | locus YJL095W, strain BCK1 (second series), hits give low values 1.03 | locus YJL095W, strain BCK1, hits give low values 1 and 0.974 | locus YJL115W, strain asf1, hits give low values 1 | locus YJL129C, strain trk1, hits give low values 1.05 | locus YJL134W, strain LCB3, hits give low values 1.01 | locus YJL154C, strain vps35, hits give low values 1.01 | locus YJL164C, strain tpk1, hits give low values 1.03 | locus YJL166W, strain qcr8, hits give low values 1.02 | locus YJL168C, strain set2, hits give low values 1 | locus YJL187C, strain SWE1 (second series), hits give low values 1.01 | locus YJL187C, strain SWE1, hits give low values 1.03 | locus YJR043C, strain POL32, hits give low values 0.997 | locus YJR066W, strain TOR1, hits give low values 0.961
